Consider five compounds from PubChem BioAssay (EPA / NIEHS).

Where “and” joins values, the source holds several entries; their conditions need not be identical. Equal values may be shown once. A structure can be active in one record and inactive in another. Calls of active or inactive are those of the source. How the source made its calls: active means hit-call score of the fitted dose curve at least 0.9, where 1 is the maximum; inactive means score below 0.9.

Read-out in assay [1]: Urokinase-type plasminogen activator receptor (uPAR), PLAUR (gene 5329)
The assay can be described thus: BSK_4H_uPAR: BioMAP Diversity Plus: 4H Assay for Urokinase-type plasminogen activator receptor (uPAR) Biomarker Activity (AID 2283030). Conditions: primary human endothelial cells (HUVEC); actives raise or lower the signal. An outline of the steps:
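Human umbilical vein endothelial cells in the 4H system, 24 h after chemical dosing. Cell-surface uPAR measured by ELISA, fitted in both directions versus DMSO; cytotoxicity checked by SRB total protein in parallel cultures.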

Read-out in assay [2]: Vascular endothelial growth factor receptor 2 (Homo sapiens) (UniProt P35968)
The assay can be described thus: BSK_4H_VEGFRII: BioMAP Diversity Plus: 4H Assay for Vascular endothelial growth factor receptor 2 (VEGFR2) Biomarker Activity (AID 2283031).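 On AC50: cell-surface VEGFR2 protein level quantified by ELISA.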 Conditions: primary human endothelial cells (HUVEC); actives raise or lower the signal. A digest of the protocol:
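Primary human umbilical vein endothelial cells (4H system), 24 h exposure; cell-surface VEGFR2 measured by ELISA. Bidirectional fitting versus DMSO; cytotoxicity checked in parallel by SRB total-protein staining.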

Read-out in assay [3]: Human Leukocyte Antigen - DR isotype (HLADR), HLA-DRA (gene 3122)
The assay can be described thus: BSK_BE3C_HLADR: BioMAP Diversity Plus: BE3C Assay for Human Leukocyte Antigen - DR isotype (HLADR) Biomarker Activity (AID 2283032). Conditions: primary human bronchial epithelial cells; actives raise or lower the signal. A digest of the protocol:
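Human primary bronchial epithelial cells (BE3C system) exposed to compound for 24 hours; cell-surface HLA-DR measured by ELISA, fitted bidirectionally relative to DMSO. Total protein by SRB in parallel cultures tracked cytotoxicity.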

Read-out in assay [4]: Vascular cell adhesion molecule 1 (VCAM1), VCAM1 (gene 7412)
The assay can be described thus: BSK_4H_VCAM1: BioMAP Diversity Plus: 4H Assay for Vascular cell adhesion molecule 1 (VCAM1) Biomarker Activity (AID 2283033). The conditions noted are these: primary human endothelial cells (HUVEC); actives raise or lower the signal. A digest of the protocol:
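Primary human umbilical vein endothelial cells, 4H stimulation system, treated for 24 h; cell-surface VCAM-1 quantified by ELISA. Bidirectional fitting against DMSO; cytotoxicity tracked by SRB total-protein staining in parallel cultures.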

Read-out in assay [5]: Interferon-gamma inducible Protein 10 (IP10), CXCL10 (gene 3627)
The assay can be described thus: BSK_BE3C_IP10: BioMAP Diversity Plus: BE3C Assay for Interferon-gamma inducible Protein 10 (IP10) Biomarker Activity (AID 2283034). Conditions: primary human bronchial epithelial cells; actives raise or lower the signal. An outline of the steps: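 Primary human bronchial epithelial cells, with IP-10 measured by ELISA 24 hours after chemical dosing. Bidirectional fit against DMSO; cytotoxicity checked by SRB total protein staining in parallel cultures.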

Read-out in assay [6]: Transforming growth factor beta 1 (TGFb1), TGFB1 (gene 7040)
The assay can be described thus: BSK_BE3C_TGFb1: BioMAP Diversity Plus: BE3C Assay for Transforming growth factor beta 1 (TGFb1) Biomarker Activity (AID 2283036). Conditions: primary human bronchial epithelial cells; actives raise or lower the signal. An outline of the steps:
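Primary human bronchial epithelial cells dosed with chemical; TGF-b1 measured by ELISA 24 h after dosing. Bidirectional curve fitting against DMSO negative control; SRB total-protein staining in parallel cultures gauged cytotoxicity.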

Read-out in assay [7]: Plasminogen activator inhibitor-1 (PAI1), SERPINE1 (gene 5054)
The assay can be described thus: BSK_BE3C_PAI1: BioMAP Diversity Plus: BE3C Assay for Plasminogen activator inhibitor-1 (PAI1) Biomarker Activity (AID 2283037). The conditions noted are these: primary human bronchial epithelial cells; actives raise or lower the signal. An outline of the steps:
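Primary human bronchial epithelial cells (BE3C system) exposed 24 h; PAI-1 quantified by ELISA. Parallel sulforhodamine B staining of total protein flags cytotoxicity. Bidirectional fit versus DMSO.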

Read-out in assay [8]: urokinase plasminogen activator (uPA), PLAU (gene 5328)
The assay can be described thus: BSK_BE3C_uPA: BioMAP Diversity Plus: BE3C Assay for urokinase plasminogen activator (uPA) Biomarker Activity (AID 2283038).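 On outcome: uPA protein level quantified by ELISA in cell cultures; uPA read one day after compound addition.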 Conditions: primary human bronchial epithelial cells; actives raise or lower the signal. A digest of the protocol:
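Primary human bronchial epithelial cells, uPA measured by ELISA 24 h after dosing. Bidirectional change relative to DMSO; cytotoxicity checked in parallel cultures by sulforhodamine B total-protein staining.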

Read-out in assay [9]: Urokinase-type plasminogen activator receptor (uPAR), PLAUR (gene 5329)
The assay can be described thus: BSK_BE3C_uPAR: BioMAP Diversity Plus: BE3C Assay for Urokinase-type plasminogen activator receptor (uPAR) Biomarker Activity (AID 2283039).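 On outcome: cells exposed to compound for one day before measurement.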 Conditions: primary human bronchial epithelial cells; actives raise or lower the signal. A digest of the protocol:
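Primary human bronchial epithelial cells dosed for 24 h; uPAR quantified by ELISA with bidirectional fitting against DMSO. Overt cytotoxicity assessed in parallel cultures by SRB total-protein staining (0.1% SRB, 560 nm).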

Read-out in assay [10]: Interleukin-6 (IL6), IL6 (gene 3569)
The assay can be described thus: BSK_CASM3C_IL6: BioMAP Diversity Plus: CASM3C Assay for Interleukin-6 (IL6) Biomarker Activity for (AID 2283040). The conditions noted are these: primary human coronary artery smooth muscle cells; actives raise or lower the signal.

Read-out in assay [11]: Tissue plasminogen activator (tPA), PLAT (gene 5327)
The assay can be described thus: BSK_BE3C_tPA: BioMAP Diversity Plus: BE3C Assay for Tissue plasminogen activator (tPA) Biomarker Activity (AID 2283041).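 On outcome: tPA level quantified by ELISA one day after compound addition.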 Conditions: primary human bronchial epithelial cells; actives raise or lower the signal. An outline of the steps:
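Primary human bronchial epithelial cells in the BE3C system, exposed to compound for 24 h. tPA was quantified by ELISA; DMSO served as baseline, with gain or loss of signal fitted. Cytotoxicity checked in parallel cultures by SRB total-protein staining.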

Read-out in assay [12]: Interleukin-8 (IL8), CXCL8 (gene 3576)
The assay can be described thus: BSK_CASM3C_IL8: BioMAP Diversity Plus: CASM3C Assay for Interleukin-8 (IL8) Biomarker Activity (AID 2283042).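 Further: IL-8 protein level quantified by ELISA.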 Conditions: primary human coronary artery smooth muscle cells; actives raise or lower the signal.

Read-out in assay [13]: Human Leukocyte Antigen - DR isotype (HLADR), HLA-DRA (gene 3122)
The assay can be described thus: BSK_CASM3C_HLADR: BioMAP Diversity Plus: CASM3C Assay for Human Leukocyte Antigen - DR isotype (HLADR) Biomarker Activity (AID 2283043).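 Further: cell-surface HLA-DR protein level quantified by ELISA.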 The conditions noted are these: primary human coronary artery smooth muscle cells; actives raise or lower the signal.

Read-out in assay [14]: Macrophage colony-stimulating factor (MCSF), CSF1 (gene 1435)
The assay can be described thus: BSK_CASM3C_MCSF: BioMAP Diversity Plus: CASM3C Assay for Macrophage colony-stimulating factor (MCSF) Biomarker Activity (AID 2283044).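 Further: M-CSF protein amount quantified by ELISA after 24 h exposure.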 Conditions: primary human coronary artery smooth muscle cells; actives raise or lower the signal.

Read-out in assay [15]: Low-density lipoprotein receptor (LDLR), LDLR (gene 3949)
The assay can be described thus: BSK_CASM3C_LDLR: BioMAP Diversity Plus: CASM3C Assay for Low-density lipoprotein receptor (LDLR) Biomarker Activity (AID 2283045).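 Further: LDLR protein level on the cell surface quantified by ELISA.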 Conditions: primary human coronary artery smooth muscle cells; actives raise or lower the signal.

Read-out in assay [16]: Monocyte Chemoattractant Protein-1 (MCP1), CCL2 (gene 6347)
The assay can be described thus: BSK_CASM3C_MCP1: BioMAP Diversity Plus: CASM3C Assay for Monocyte Chemoattractant Protein-1 (MCP1) Biomarker Activity (AID 2283046).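 Further: MCP-1 level quantified by ELISA 24 h after dosing.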 Conditions: primary human coronary artery smooth muscle cells; actives raise or lower the signal.

Assay [17] is described as follows: BSK_CASM3C_Proliferation: Cell Proliferation Assessment in the BioMAP Diversity Plus: CASM3C Assay (AID 2283047).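 Further: sulforhodamine B total protein stain as relative cell number at 560 nm; sub-confluent cells exposed 48 h before staining; fitted both ways against DMSO so gain or loss of cell number.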 The conditions noted are these: primary human coronary artery smooth muscle cells.
Read-out in assay [18]: Monokine induced gamma interferon (MIG), CXCL9 (gene 4283)
The assay can be described thus: BSK_CASM3C_MIG: BioMAP Diversity Plus: CASM3C Assay for Monokine induced gamma interferon (MIG) Biomarker Activity (AID 2283048).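 Further: MIG protein level measured by ELISA.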 Conditions: primary human coronary artery smooth muscle cells; actives raise or lower the signal.

Read-out in assay [19]: serum amyloid A (SAA), SAA1 (gene 6288)
The assay can be described thus: BSK_CASM3C_SAA: BioMAP Diversity Plus: CASM3C Assay for serum amyloid A (SAA) Biomarker Activity (AID 2283049).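 Further: SAA protein level quantified by ELISA.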 Conditions: primary human coronary artery smooth muscle cells; actives raise or lower the signal.

Read-out in assay [20]: Monokine induced gamma interferon (MIG), CXCL9 (gene 4283)
The assay can be described thus: BSK_BE3C_MIG: BioMAP Diversity Plus: BE3C Assay for Monokine induced gamma interferon (MIG) Biomarker Activity (AID 2283035). The conditions noted are these: primary human bronchial epithelial cells; actives raise or lower the signal. An outline of the steps: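 MIG level was determined by ELISA after 24 h chemical treatment of primary human bronchial epithelial cells. Values were fitted bidirectionally with DMSO as the negative control and activity baseline.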

On to `CC(Oc1ccc(Cl)cc1Cl)C(=O)O` (configuration not stated), for which the result in assay [1], in assay [2], in assay [3], in assay [4], in assay [5] and in assay [6] was inactive. Besides, the outcome in [7], in [8], in [9], in assay [10], in assay [11] and in [12] was inactive. Besides, the outcome in assay [13], in assay [14], in assay [15], in assay [16], in [17] and in assay [18] was inactive. Moreover, the outcome in [19] was inactive.

As for `CCCCNC(=O)OCC#CI`, the AC50 (usually the concentration at which the activity in the assay is half-maximal) was 27.9 µM (active) and 25.8 µM (active) in [1]; 22.9 µM (active) and 32.7 µM (active) in [2]; 28.8 µM (active) and 31.2 µM (active) in assay [3]; 25.1 µM (active) and 21.8 µM (active) in assay [4]; 34 µM (active) and 31.1 µM (active) in [5]; 37 µM (active) and 31.3 µM (active) in assay [20]. The AC50 in [6] was 31.2 µM (active) and 32.1 µM (active); in [7], 30.1 µM (active); in assay [8] it was 32 µM (active) and 30.6 µM (active); in [9] it was 30 µM (active) and 30.4 µM (active); in assay [10] it was 32.3 µM (active) and 36.3 µM (active); in assay [11], 30 µM (active). Also, the AC50 in assay [12] was 36.6 µM (active); in assay [13], 30.8 µM (active) and 24.6 µM (active); in assay [14], 26.4 µM (active) and 15.8 µM (active); in assay [16] it was 20.8 µM (active) and 24.5 µM (active); in assay [17], 6.91 µM (active) and 7.15 µM (active); in assay [18], 29.5 µM (active) and 28.7 µM (active). For the same compound, the AC50 in [19] is 14.8 µM (active) and 14.3 µM (active). Moreover, the result in [11] and in assay [15] was inactive.

For the compound `COc1cnc(OC)n2nc(NS(=O)(=O)c3c(OCC(F)F)cccc3C(F)(F)F)nc12`, the result in [1], in assay [2], in assay [3], in assay [4], in assay [5] and in [6] was inactive. For the same compound, the result in assay [7], in assay [8], in [9], in [10], in assay [11] and in assay [12] was inactive. Also, the result in assay [13], in assay [14], in [15], in [16], in [17] and in [18] was inactive. Besides, the result in [19] was inactive. In addition, the AC50 in assay [7] was 0.0487 µM (active); in [15], 16.8 µM (active).

For `O=C(O)c1nc(Cl)ccc1Cl`, the result in [1], in assay [2], in assay [3], in [4], in [5] and in [6] was inactive. Further, the outcome in [7], in assay [8], in [9], in [10], in assay [11] and in assay [12] was inactive. Also, the outcome in [13], in assay [14], in assay [15], in assay [16], in [17] and in [18] was inactive. The outcome in assay [19] was inactive. The AC50 in [3] was 28.8 µM (active); in [16], 147 nM (active).

Turning to `Cc1c(F)c(F)c(COC(=O)C2C(/C=C(\Cl)C(F)(F)F)C2(C)C)c(F)c1F` (configuration not stated), the result in [1], in [2], in assay [3], in assay [4], in [5] and in assay [20] was inactive. Also, the outcome in assay [6], in assay [7], in assay [8], in assay [9], in assay [10] and in assay [11] was inactive. The result in [12], in assay [13], in assay [14], in [15], in assay [16] and in assay [17] was inactive. Moreover, the result in assay [18] and in [19] was inactive.
